Shown are actives, neighbours in structure and some others; about 3% of the full set was active somewhere.
SENP7 inh: inhibitors of human SENP7 protease; Q9BQF6; 1.5% of 330,000 active; inhibition, % at 5 µM; recombinant SENP7, Z-RLRGG-aminoluciferin luminescence, 40 min; AID 434973;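 active means inhibition above about 50% at the single test dose, limit read from the data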;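 further: plate controls were DMSO with enzyme for no effect and no enzyme buffer wells for full effect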
SENP6 block: inhibitors of human SENP6 protease; Q9GZR1; Recombinant SENP6 catalytic domain, aminoluciferin luminescence; inhibition, % at 10 µM; 1.8% of 330,000 active;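 active means inhibition above about 50% at the single tested dose, limit read from the data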;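 further: plate controls were DMSO wells with enzyme for no effect and DMSO wells lacking enzyme for full effect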
Target sequence (Q9GZR1 628-1112 limits assumed): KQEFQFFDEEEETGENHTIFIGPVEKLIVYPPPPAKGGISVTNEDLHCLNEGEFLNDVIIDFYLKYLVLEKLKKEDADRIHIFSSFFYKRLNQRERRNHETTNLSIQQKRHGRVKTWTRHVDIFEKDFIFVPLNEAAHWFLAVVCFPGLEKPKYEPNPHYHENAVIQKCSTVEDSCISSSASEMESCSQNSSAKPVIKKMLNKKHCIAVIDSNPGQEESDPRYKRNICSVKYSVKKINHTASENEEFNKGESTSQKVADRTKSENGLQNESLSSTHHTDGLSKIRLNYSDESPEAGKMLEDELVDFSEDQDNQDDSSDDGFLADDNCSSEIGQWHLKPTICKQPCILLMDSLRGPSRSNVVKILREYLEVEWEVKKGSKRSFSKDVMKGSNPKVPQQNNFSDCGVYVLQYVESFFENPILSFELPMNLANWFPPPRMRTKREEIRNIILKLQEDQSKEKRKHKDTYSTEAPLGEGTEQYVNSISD
TRAIL sens C8: caspase-8 TRAIL sensitization; NB7+C8 cells + TRAIL, ATPlite viability luminescence; inhibition (viability loss, TRAIL sensitization), % at 10 µM; 1% of 360,000 active; AID 624354;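 active means compounds causing at least 50% loss of cell viability in the single-dose screen, relative to plate controls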
SENP8 block-1: SENP8 protease inhibition | purified SENP8, Z-RLRGG-aminoluciferin cleavage, luminescence | inhibition, % at 10 µM | 1.2% of 330,000 active | AID 2540; in the data active means inhibition above about 50%
SENP8 block-2: inhibitors of human SENP8 protease. Q96LD8. inhibition, % at 20 µM. AID 602440. recombinant SENP8, Nedd8 substrate fluorescence. 0.64% of 360,000 active; in the data active means inhibition mostly above about 40%, no sharp cut-off; inactive means mostly below about 27%
PPC-1+TRAIL kill: kills PPC-1 cancer cells in the presence of TRAIL; PPC-1 cells + TRAIL, ATPLite viability luminescence; cell killing (% activity), % at 4 µM or 5 µM; 0.41% of 220,000 active; AID 1443;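 active means cell killing above 50% in the first pass at 4 µM, then a duplicate retest at 5 µM averaging 50% or more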;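 further: plate controls were cells with TRAIL plus DMSO for no effect and medium-only wells lacking cells for full effect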
The depositor's hits bear a star; / = no result shown.

SMILES	SENP7 inh	SENP6 block	TRAIL sens C8	SENP8 block-1	SENP8 block-2	PPC-1+TRAIL kill
CN(C)c1cccc(C(=O)N/N=C/c2ccsc2)c1	4.4	-8.1	57.6*	-10.1	-75.8	31.2
O=C(NCC(=O)N(CCN1CCOCC1)C(C(=O)NC1CCCC1)c1ccccc1)c1cccs1 (stereo not given)	8.3	9.1	-3.8	8.0	11.6	17.9
O=C(Nc1ccc(Cl)c(S(=O)(=O)N2CCOCC2)c1)c1ccc(OCC2CCCO2)cc1 (stereo not given)	-5.1	-1.1	51.1*	4.4	5.0	11.0
Cc1sc(NC(=O)c2cccc(N3C(=O)CCC3=O)c2)nc1-c1ccccc1	-3.2	7.1	50.1*	1.0	-195.3	/
COc1ccc(-c2cc3c(=O)n(CC(=O)NCCCN4CCN(Cc5ccccc5)CC4)ncn3n2)cc1	-8.2	4.9	80.2*	9.3	-129.5	/
CCN1C(=O)/C(=C/c2cccs2)SC1=Nc1ccc(OC)cc1	4.7	-20.2	1.5	-3.9	21.2	-5.7
OC[C@@H]1CN(Cc2ccncc2)C[C@H](n2cnc3c(N4CCOCC4)ncnc32)O1	/	/	-4.4	/	5.5	/
CC(=NNc1ccc2ccccc2n1)c1ccccc1O	/	/	76.9*	/	-38.7	/
COc1ccccc1N1CCN(C2CCCN(C(=O)CCc3cnn(C)c3)C2)CC1 (stereo not given)	-1.7	-1.4	0.4	-0.8	5.2	/
CC(=O)c1cccc(NC(=O)c2cc3ccccn3n2)c1	6.6	18.9	-6.4	-0.5	9.1	40.0
O=C(C1CC1)N1CCc2sccc2C1c1ccc(Cl)cc1 (stereo not given)	2.1	-2.9	12.4	-1.3	2.7	7.0
CN(C)S(=O)(=O)n1cnc([C@@H]2[C@@H]3C(=O)OC[C@@H]3C[C@]23N=CN(Cc2ccccc2)C3=O)c1	0.7	4.0	-2.0	1.9	12.1	/
N#CC(=C1CCCC1)c1nc(-c2cc3ccccc3oc2=O)cs1	16.1	-13.1	14.2	-16.1	-297.1	23.1
COc1ccc(C(=O)c2c[nH]c3ccccc23)cc1	30.7	31.5	48.1*	13.8	15.8	36.6
Cc1ccc(-c2nc(N/N=C/c3ccccc3[N+](=O)[O-])c3ccccc3n2)cc1	14.1	3.5	89.0*	-0.3	9.5	30.8
CC(C)c1ccc(COc2ccc(C(=O)N3CCOCC3)cc2)cc1	7.1	2.6	19.5	1.6	3.9	-13.8
Cn1cccc1/C=C1\SC(=S)N(Nc2ccccc2)C1=O	14.9	18.1	-28.2	4.7	42.7*	20.4
CCN1CCN(Cc2ccc(NC(=O)c3ccc(C)c(NC(=O)c4cncc(-c5cccs5)c4)c3)cc2C(F)(F)F)CC1	/	/	69.7*	/	-8.9	/
Nc1ncnc2c1ncn2[C@@H]1O[C@H](CNCc2c(OCc3ccccc3F)ccc3ccccc23)[C@@H](O)[C@H]1O	-7.2	-23.2	1.1	0.2	12.4	/
O=[N+]([O-])c1cc(C=Nc2cccc3c(O)cccc23)ccc1Cl	25.1	84.3*	/	59.6*	/	/
S=c1nccc(-c2ccc3c(c2)CCO3)[nH]1	5.8	-1.2	4.6	1.8	-31.2	17.3
COCCN=c1scc(-c2ccco2)n1/N=C/c1ccc(O)c(O)c1O	-1.9	-36.6	16.6	-2.8	35.9	20.2
CCCCCCCCCCCCCCCC[n+]1ccc(/C=N/O)cc1	11.8	-22.8	18.5	5.2	22.9	70.2*
COc1cccc2sc(N(CCCN(C)C)C(=O)c3ccc(S(=O)(=O)N4CCc5ccccc5C4)cc3)nc12	1.7	-11.7	82.9*	-0.2	11.1	/
COc1ccc(NC(=O)CSc2nc(N)c3cc4c(nc3n2)CCCC4)cc1	4.8	-11.3	37.1	-12.9	-40.8	15.4
SMILES	SENP7 inh	SENP6 block	TRAIL sens C8	SENP8 block-1	SENP8 block-2	PPC-1+TRAIL kill
O=C(Nc1nc2ccccc2[nH]1)C1CCCO1 (stereo not given)	0.6	-19.6	-12.2	-7.1	24.2	7.1
CN(C)Cc1cc(C(C)(C)C)cc(C(C)(C)C)c1O	1.9	1.9	7.4	7.8	18.4	11.9
COc1cc(NC(=O)c2c(F)c(F)c(F)c(F)c2F)c(OC)cc1Cl	2.7	7.5	76.0*	0.5	-2.7	5.7
O=C(/C=C/Nc1ccccc1O)c1ccco1	85.2*	88.8*	10.5	77.1*	-36.8	0.3
CCOC(=O)C(c1nc2ccccc2[nH]1)n1c(-c2ccccn2)nc2ccccc21 (stereo not given)	/	/	3.4	/	-21.6	/
Cn1c(N2CCOCC2)c(/C=N/OC(=O)c2ccc(F)cc2)c2ccccc21	5.6	1.2	-2.7	0.9	9.6	40.1
CCC(C)(C)C1CCc2[nH]nc(C(=O)N/N=C(\C)c3ccco3)c2C1 (stereo not given)	39.1	58.0*	32.2	46.0	26.2	21.8
O=Cc1ccc(-c2cccc([N+](=O)[O-])c2)o1	3.3	-6.5	-21.9	2.5	-0.3	6.4
COc1cccc2c1C(=O)c1c(O)c3c(c(O)c1C2=O)C[C@](O)(C(C)=O)C[C@H]3O[C@@H]1C[C@@H](N)[C@@H](O)[C@@H](C)O1	9.6	13.3	62.3*	11.4	40.9*	/
c1ccc2c(c1)nnn1c3ccccc3nc21	96.3*	95.6*	/	86.2*	/	6.7
O=[N+]([O-])c1cc(/C=N/N/C(=N/c2ccccn2)c2ccccn2)ccc1O	-2.4	15.4	4.7	1.1	47.3*	11.3
O=C(Nc1cccc(C(F)(F)F)c1)c1cc[n+]([O-])cc1	-7.4	-30.7	7.3	-6.7	4.4	/
CN=Cc1sc2ccccc2c1O	-5.3	-63.4	16.5	5.2	-18.1	9.2
CC12CCC(C/C1=N\N=C1\NC(=O)/C(=C\c3ccc(Cl)cc3)S1)C2(C)C (stereo not given)	-3.3	-5.7	2.2	-18.9	40.3*	-1.0
Cc1ccccc1C(=O)Nc1sc2c(c1C(=O)O)CCC2	-8.0	70.2*	0.1	56.7*	-56.2	4.4
COc1cc(OC)nc(Nc2nc(C(N)Cc3ccc(C(F)(F)F)cc3)cs2)n1 (stereo not given)	/	/	79.8*	/	-28.5	/
COc1ccc(OC)c(NC(=O)COC(=O)CC2CCCCC2)c1	11.1	-12.9	8.9	2.1	18.7	/
O=C(O)C(Cc1ccccc1)N1C(=O)/C(=C/c2cccs2)SC1=S (stereo not given)	11.5	-7.0	22.8	1.7	41.1*	2.1
CCc1cc(C(=O)NNC(=S)NCc2ccccc2)cs1	3.7	0.8	11.3	4.0	17.2	14.9
CN(CC(=O)NCc1ccco1)CC(=O)Nc1c(Cl)cccc1Cl	6.7	12.2	-10.9	6.6	6.8	/
O=C1CCCN1CCCNc1ncnc2sccc12	-4.3	-21.5	-6.6	-8.2	-14.1	3.4
C/C(=N\NC(=O)c1ccc(Cl)cc1)c1ccccn1	17.5	22.4	51.1*	16.2	18.3	/
Cc1cc(C)cc(NC(=O)Cn2c(SCc3cc(C)ccc3C)nc3ccncc32)c1	/	/	/	/	/	9.3
Nc1nnnn1/N=C/C(Br)=C/c1ccccc1	6.6	-4.6	58.5*	-1.6	15.3	7.6
COc1ccccc1OCCNC(=O)c1ccc2c(c1)OCCO2	-10.0	-5.8	51.7*	-15.1	8.2	/
CCCCC(=O)OCc1nc2ccccc2s1	0.8	11.3	-6.2	-12.5	-8.3	15.8
Cc1cccc(NC(=O)c2ccc(N3CCCCC3)c([N+](=O)[O-])c2)n1	73.4*	76.0*	33.5	47.8	15.4	26.6

Screening results: PubChem BioAssay, Sanford-Burnham Center for Chemical Genomics
